# AddAB inh = less growth of phage-infected E. coli with AddAB; inhibition, % at 11.9 µM; 0.29% of 330,000 active; E. coli expressing H. pylori AddAB, absorbance growth; AID 435030; in the data active = inhibition above about 12%;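 also: 0% = vehicle wells of infected cells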
# E coli growth-1 = blocks Escherichia coli growth; OD600, 23 h; hits give low values; OD600 absorbance (concentration not given with the values); 0.21% of 330,000 active; AID 1053175;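 active = OD600 absorbance below the run mean of sample wells minus 3.6 SD, in any replicate, cut at about 0.56 in these data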
# phage Ecoli inh = E. coli growth loss with phage present; growth absorbance; inhibition, % at 11.9 µM; 0.26% of 360,000 active; AID 651602; in the data active = inhibition above about 11%
# Tat transport = inhibitors of E. coli Tat protein transport | inhibition, % at 10 µM | E. coli MC4100 TorA-mCherry Tat export, fluorescence | 0.036% of 340,000 active;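 active = mean replicate inhibition at least 50% and at least half of replicates individually reaching 50%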;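 also: exported cargo escapes ClpAP degradation while cytoplasmic cargo is degraded and loses fluorescence; 0% = median of neutral control wells and 100% = median of NaSCN control wells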
# E coli growth-2 = reduces bacterial viability in AddAB counter-screen; E. coli V3065 growth, OD600 absorbance, 18 h; inhibition, % at 11.9 µM; 0.27% of 330,000 active;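 active = inhibition above the campaign's mean inhibition across all tested compounds plus 3 SD, cut at about 9.9% in these data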;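 also: uninfected addAB+ strain grown without phage in ampicillin broth; 0% = DMSO wells and 100% = ciprofloxacin 0.95 µg/ml wells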
# AddAB conf = confirmation screen: growth loss of phage-infected E. coli expressing H. pylori AddAB. shares compounds with AddAB inh. E. coli V3065 expressing H. pylori AddAB, T4 phage, OD; T4 phage with gene 2 nonsense mutations. inhibition, % at 11.9 µM. 64% of 880 active. AID 488942;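 active = mean inhibition above a set limit taken from the earlier primary screen, cut at about 13% in these data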;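 also: higher means less bacterial growth since AddAB block lets phage replicate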
# RecBCD counter = counter-screen: growth loss of RecBCD+ E. coli with mutant T4 phage; shares compounds with AddAB inh; E. coli V66 + mutant T4 phage, OD growth; inhibition, % at 11.9 µM; 73% of 880 active;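 active = mean inhibition above the mean of solvent-only control wells plus 3 SD, cut at about 4% in these data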;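 also: optical density read after an 18 h incubation at 37 °C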
# bact viab count = counter-screen for AddAB inhibitors: inhibitors of bacterial viability. shares compounds with AddAB inh. absorbance (AddAB counterscreen). inhibition, % at 11.9 µM. 35% of 880 active. AID 488956; in the data active = inhibition above about 25%
# RecBCD conf = growth loss of phage-infected V66 E. coli, RecBCD confirmation screen | shares compounds with phage Ecoli inh | E. coli V66 + T4 2- phage, growth OD | inhibition, % at 11.9 µM | 45% of 890 active;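 active = mean inhibition over triplicates exceeding the hit threshold derived in the original primary screen, cut at about 11% in these data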
# Ecoli viability = bacterial viability inhibition counter-screen for RecBCD; 29% of 890 active; inhibition, % at 11.9 µM; E. coli viability, absorbance (OD) growth; AID 651983; shares compounds with phage Ecoli inh; in the data active = inhibition above about 20%;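 also: E. coli strain V66 grown with compound alone and no phage infection; 0% = bacteria with DMSO vehicle only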
# AddAB phage OD = growth loss of phage-infected AddAB E. coli, RecBCD counter-screen | shares compounds with phage Ecoli inh | E. coli expressing H. pylori AddAB + T4 phage, OD growth; gene 2 mutant T4, recBCD-deleted host | inhibition, % at 11.9 µM | 45% of 890 active | AID 651984;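 active = mean inhibition above the solvent-only control wells' mean plus 3 SD, cut at about 22% in these data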;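 also: higher means less bacterial growth from phage killing when AddAB is blocked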
# An asterisk follows results filed as active; . = no result shown. Compounds with a hit are over-represented: about 0.5% of the library has one in this group of screens.
SMILES,AddAB inh,E coli growth-1,phage Ecoli inh,Tat transport,E coli growth-2,AddAB conf,RecBCD counter,bact viab count,RecBCD conf,Ecoli viability,AddAB phage OD
Cc1ccc(NC(=O)c2snc3ccc(Cl)cc23)cc1C,2,0.74,3,-3,-2,.,.,.,.,.,.
CCCc1[nH]n(-c2nc3ccccc3s2)c(=O)c1C=NCCCN(CC)CC,-1,0.69,0,4,-2,.,.,.,.,.,.
O=c1cc(-c2ccccc2)cc(-c2ccccc2)n1O,17*,0.43*,19*,9,21*,11,15*,14,10,14,10
Cc1cccc(OC(C)c2ccnc3nc(N=CN(C)C)nn23)c1 (configuration not stated),.,0.66,.,.,.,.,.,.,.,.,.
Cc1nnc(NCc2cccc(Cl)c2)c2ccccc12,3,0.63,1,1,1,.,.,.,.,.,.
Cc1ccccc1-n1c(SCC(=O)c2c(N)n(C)c(=O)n(C)c2=O)nc2sc3c(c2c1=O)CCCC3,-1,0.71,1,-10,0,.,.,.,.,.,.
CCC(=O)NCCc1nc2cc(NC(=O)c3cccc([N+](=O)[O-])c3)ccc2n1C,.,0.68,2,-4,.,.,.,.,.,.,.
O=C(NCCC1CCCCN1S(=O)(=O)c1ccc(F)cc1)C(=O)Nc1ccccc1F (configuration not stated),2,0.62,1,5,2,.,.,.,.,.,.
Cc1nnc(NCCc2ccccc2)c2ccccc12,18*,0.52,13*,10,15*,10,8.5*,10,2,6,6
CCn1cc(C(=O)NCC(C)C)c(=O)c2cc(F)c(N3CCN(C(=O)c4ccco4)CC3)cc21,4,0.57,2,7,2,.,.,.,.,.,.
Cc1onc(-c2ccccc2)c1C(=O)O/N=C(\N)c1ccc([N+](=O)[O-])o1,16*,.,-16,3,7,33*,3,6,.,.,.
CCC(C)NC(=O)c1cn(CC)c2cc(N3CCN(C(=O)c4ccco4)CC3)c(F)cc2c1=O (configuration not stated),18*,0.54,0,-4,12*,96*,0,25,.,.,.
Oc1ccc2ccccc2c1N=Nc1ccccn1,26*,0.74,27*,4,31*,27*,25*,25,23*,27*,30*
COc1ccc(CCc2cc(OC)c(OC)c(OC)c2)cc1,.,.,0,4,.,.,.,.,.,.,.
CCOc1cccc(/C=N/NC(=O)c2cc(-c3cccn3C)n[nH]2)c1O,17*,.,18*,-11,12*,19*,21*,20,9,10,15
S=C(NCc1ccccc1)N1CCN(c2ccccc2)CC1,2,0.68,4,-2,2,.,.,.,.,.,.
CCn1cc(C(=O)NCc2ccco2)c(=O)c2cc(F)c(N3CCN(C(=O)c4ccco4)CC3)cc21,49*,0.45*,4,1,50*,102*,4.0*,76*,.,.,.
COc1cc(OC)c(OC)cc1/C=N/NC(=O)c1cc(-c2cccn2C)n[nH]1,0,.,3,5,-2,.,.,.,.,.,.
COc1cc(Cc2cc(N)nc(N)n2)cc(OC)c1OC,101*,0.051*,95*,-7,101*,99*,99*,99*,103*,105*,103*
CC(=O)c1c(C)n([O-])c2cc(C)ccc2[n+]1=O,23*,0.54*,11*,-3,25*,63*,10.0*,56*,8,9,52*
Cn1c(-c2ccccc2)cc(=O)cc1-c1ccccc1,.,.,2,.,.,.,.,.,.,.,.
COc1ccc(-c2c(C)n([O-])c(C)c(C)[n+]2=O)cc1OC,1,0.69,-1,4,0,.,.,.,.,.,.
